Screening data deposited in PubChem by National Center for Advancing Translational Sciences (NCATS).
RORgamma inh = ROR gamma (mouse) transcription inhibition; hit rate 5.4% among 310,000; Drosophila S2 Gal4-RORgamma UAS-luciferase reporter, 20 h; P51450; Potency, µM (top dose mostly 53.6 µM), inactives show top-dose activity change, negative = inhibition, usual class: inhibitors; note: potency is the fitted concentration of half-maximal effect; nearly all actives have a fitted effect of over 60% in size
Target sequence (P51450 whole entry, looked up, the tested form may be a part): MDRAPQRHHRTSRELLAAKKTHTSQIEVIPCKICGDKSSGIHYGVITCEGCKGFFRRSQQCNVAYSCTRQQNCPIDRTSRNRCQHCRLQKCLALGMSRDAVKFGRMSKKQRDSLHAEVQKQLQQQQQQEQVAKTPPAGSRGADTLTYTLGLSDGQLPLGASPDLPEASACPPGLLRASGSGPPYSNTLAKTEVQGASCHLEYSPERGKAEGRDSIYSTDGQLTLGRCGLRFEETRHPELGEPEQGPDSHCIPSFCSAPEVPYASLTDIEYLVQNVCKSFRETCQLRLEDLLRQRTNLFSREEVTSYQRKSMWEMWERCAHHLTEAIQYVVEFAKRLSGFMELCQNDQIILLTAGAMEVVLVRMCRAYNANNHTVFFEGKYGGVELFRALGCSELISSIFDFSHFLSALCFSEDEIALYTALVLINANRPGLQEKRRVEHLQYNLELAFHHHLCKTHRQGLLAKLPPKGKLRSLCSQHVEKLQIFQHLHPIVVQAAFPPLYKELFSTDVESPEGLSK
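Schneider cells (Drosophila), stable Gal4 DBD–ROR gamma + UAS-luc; 1 hr cmpd preincubation; Cu2+ induction 700 uM final; 20 hr ambient; luminescence.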
ELG1 repair inh = ELG1-dependent DNA repair inhibition; HEK293T ELG1-luciferase reporter, luminescence, 16 h; DNA damage induced by 5-fluorouridine; Potency, µM (titrated, usually from 46.1 µM), for the others: at the top dose activity change, negative = inhibition, actives largely listed as inhibitors; hit rate 2.3% among 330,000; AID 504467; note: potency is the fitted concentration of half-maximal effect; nearly all actives have a fitted effect of over 55% in size
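DMSO vehicle served as the neutral condition. Each well held 2,000 cells given 5-fluorouridine plus compound; after 16 hr at 37 °C/5% CO2, ONE-Glo was added and luciferase measured 30 min later.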
TDP1 cell CPT = growth inhibition of DT40 Tdp1-/-;hTDP1 cells with camptothecin (screen for TDP1 inhibitors). chicken DT40 Tdp1-/-;hTDP1 cells + 20 nM CPT, ATP luminescence, 48 h. Potency, µM (highest dose often 46.2 µM), for the others: at the highest dose activity change, negative = growth inhibition, hits mostly inhibitors. hit rate 12% among 420,000. AID 686979; note: potency is the fitted concentration of half-maximal effect; nearly all actives have a fitted effect of over 55% in size
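Cell growth measured by CellTiter-Glo luminescence after a minimum 48 h, 37 C compound exposure with 20 nM CPT in Tdp1-knockout DT40 cells stably expressing hTDP1, seeded 400/well; qHTS titration format.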
IL1B secr inh = blocks inflammasome-driven IL-1 beta release; THP-1 LPS/ATP IL-1B secretion, AlphaLISA, 16 h; stronger effect = lower value; activity change, % at 57.5 µM; hit rate 4.7% among 360,000; AID 743279; in the data active = activity change below about -50%; inconclusive = mostly about -30% to -49%
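THP-1 cells pretreated 1 hr with compounds (up to 57.5 uM final), then stimulated with LPS (250 ng/mL final) plus ATP (1.25 mM final); secreted IL-1B measured by AlphaLISA after 16 hr, decreased signal indicating inhibition.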
VP16 counter = counter-screen for ROR gamma inhibitors: Gal4-VP16 reporter. Drosophila S2 Gal4-VP16 UAS-luciferase, luminescence, 20 h. Potency, µM (top dose mostly 53.6 µM), for the others: at the highest dose activity, negative = inhibition, hits mostly inhibitors. hit rate 3.5% among 310,000. AID 2546;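 note: Gal4-VP16 expression switched on by copper sulfate through the metallothionein promoter; potency is the fitted concentration of half-maximal effect; nearly all actives have a fitted effect of over 50% in size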
TDP1 cell noCPT = qHTS for Inhibitors of human tyrosyl-DNA phosphodiesterase 1 (TDP1): qHTS in cells in absence of CPT; DT40 Tdp1-/- hTDP1 cells, no CPT, ATP luminescence, 48 h; Potency, µM (top dose mostly 46.2 µM), inactives show top-dose activity change, negative = growth inhibition, hits mostly inhibitors; hit rate 15% among 420,000; AID 686978, 2013; note: potency is the fitted concentration of half-maximal effect; nearly all actives have a fitted effect of over 55% in size
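Cells were dispensed at 400 per well, compounds added by pin tool, plates incubated ≥48 hr at 37 °C, then CellTiter-Glo added for 30 min at room temperature before luminescence reading. Line: DT40 Tdp1-/- complemented with hTDP1; camptothecin omitted.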
Starred values were filed as active, the others as inactive; ? = inconclusive; nt = not tested or not shown; [ ] = remark or other dose. A selection: hits, their analogues and other compounds. The true share with any hit is near 21%. Unless noted, calls come from the whole dose curve; as a rule, active = well fitted curve in the direction sought with a large enough effect; inconclusive = small, poorly fitted or top-dose-only effect, or another doubt; inactive = no such curve, though single readings can be large; an effect the other way counts as inactive or inconclusive. % is set by controls: 0 for no effect and ±100 for the full control effect.

SMILES	RORgamma inh	ELG1 repair inh	TDP1 cell CPT	IL1B secr inh	VP16 counter	TDP1 cell noCPT
O=C(CCn1c(=O)[nH]c2ccccc2c1=O)N1CCN(c2ccc(Cl)cc2)CC1	3%	-15%	?	23	0%	-25%
COc1ccc(CN(C)CCCn2cnc3c(SC)ncnc32)cc1OC	nt	nt	0%	7	nt	4%
CN(C)c1ccc(C=O)c(Cl)c1	nt	nt	4%	nt	nt	0%
CC(C)C(NC(=O)c1ccccc1F)C(=O)Nc1nccs1 (stereo unspecified)	-8%	-5%	5%	-6	-11%	-25%
CC(=O)C1=C(S(=O)(=O)c2ccc(C)cc2)CS(=O)(=O)C1	?	-17%	3.7µM*	?	6%[10 µM]	4.6µM*
COC(=O)C(=Cc1ccncc1)c1cccc2ccccc12	nt	nt	6.5µM*	0	nt	13µM*
C[C@@H]1CCCCO[C@H](CN(C)Cc2ccc(Cl)c(Cl)c2)[C@@H](C)CN([C@H](C)CO)C(=O)c2cc(N(C)C)ccc2O1	nt	nt	18µM*	?	nt	23µM*
O=C(Cc1ccc(F)cc1)N1CCC(CC2CC(c3cccc(Br)c3)=NO2)(C(=O)NCC2CCCCC2)CC1 (stereo unspecified)	?	?	?	?	-3%	?
CCCC(C)(C)C(=O)N1CCC1(C)C(=O)Nc1cccc(OC)c1 (stereo unspecified)	nt	nt	?	-8	nt	?
Cc1cccc(C(=O)OCC(=O)N(C)C(c2ccccc2)c2ccccc2)c1[N+](=O)[O-]	nt	-28%	12µM*	21	nt	7.3µM*
CCCCN1C(=O)C(CC(=O)NC(c2ccccc2)c2ccccc2)CC(C(=O)N2CCCCCC2)=C1C (stereo unspecified)	nt	nt	?	-1	nt	?
CCCNC(=O)OC[C@@H]1O[C@H](CCO/N=C(\C)CCN2CCc3nc(-c4ccccc4)c(-c4ccccc4)cc3C2)C=C[C@@H]1Oc1ccc(OC)cc1	0%[10 µM]	nt	nt	nt	-1%[10 µM]	nt
CCCCNC(=O)C1(C)CCN1C(=O)c1ccc2ccccc2n1 (stereo unspecified)	nt	nt	?	58	nt	-21%
CCN(CC)c1ccc(/C=C/c2sc3ccccc3[n+]2CCCCI)cc1	nt	nt	0.63µM*	nt	nt	0.45µM*
CCOC(=O)C1(Cc2cccc(OC)c2)CCN(Cc2cnc(N)nc2)CC1	1%	-5%	10%	-1	3%	-16%
O=C(c1ccc(COc2ccccc2Br)o1)N1CCCCCC1	-16%	9%	21µM*	-14	-9%	?
CC(=O)Nc1nonc1-c1nnc(SCC(=O)Nc2ccc(C)c(Cl)c2)n1C	nt	nt	-16%	nt	nt	-19%
COc1ccc(NC(=O)C2(C)Cc3c(-c4ccccc4)ccnc3O2)cc1OC (stereo unspecified)	nt	nt	?	6	nt	?
CCc1cccc(NC(=S)N2CCC(c3ccccc3)C2)c1 (stereo unspecified)	7.1µM*	?	?	-1	10µM*	?
C=CCNC(=S)NNC(=O)CSc1nc2ccccc2s1	7.1µM*	12%	11%	35	?	-29%
O=C(/C=C/Nc1ccc(F)cc1F)c1ccco1	7.9µM*	?	-9%	-7	7.1µM*	-26%
O=C(O)Cn1cc(CN2CCOCC2)c2ccccc21	2%[1.91 µM]	4%	-1%	12	6%	-19%
CCOc1ccc(NC(=O)COC(=O)CC2CC3CCC2C3)cc1 (stereo unspecified)	nt	20%	-3%	0	nt	9%
O=C(NCCN1C(=O)S/C(=C/c2cccnc2)C1=O)c1cccs1	nt	4%	?	?	nt	?
O=C(CSc1nnnn1-c1ccccc1)Nc1ccc(Cl)cc1	7%	nt	-7%	-17	-2%	-23%
SMILES	RORgamma inh	ELG1 repair inh	TDP1 cell CPT	IL1B secr inh	VP16 counter	TDP1 cell noCPT
Cc1cc(C([O-])=C(C(=S)Nc2ccccc2)[n+]2ccccc2)c(C)n1-c1ccccc1	nt	nt	?	18	nt	?
CC(=O)c1ccc(N2CCN(C(=O)c3cc4c(s3)CCCC4)CC2)cc1	35%	9%	23µM*	-5	-3%	?
CN(C(=O)COc1ccccc1C(=O)NCCOc1ccccc1)c1ccccc1	?	10µM*	2.3µM*	-97*	7.9µM*	2.3µM*
COc1ccccc1C(CNC(=O)COc1cc(C)ccc1Cl)N1CCCC1 (stereo unspecified)	nt	-1%	?	-64*	nt	?
CCC(=O)Nc1ccc2nc(SCC(=O)N3CCOCC3)sc2c1	-4%	13%	1%	0	-14%	-7%
CCOC(=O)c1ccc(-c2ccc(/C=N/NC(=O)CN(c3cccc(C)c3)S(C)(=O)=O)o2)cc1	18%	?	?	13	-11%	15µM*
O=C(c1ccc(Cl)c(S(=O)(=O)N2CCc3ccccc32)c1)N1CCN(c2ccccc2O)CC1	nt	?	?	-73*	nt	23µM*
CCCCn1c(-c2ccc(C(C)(C)C)cc2)nc2cc3[nH]c(=O)c(C(C)C)nc3cc21	15%	-5%	?	27	-2%	15µM*
O=C(NCc1ccccn1)[C@@H]1CCCN1C(=O)[C@@H]1CCCN1C(=O)c1cccs1	nt	nt	-2%	45	nt	-21%
CCc1ccc(/C=C\C(=O)N2CCc3ccccc3C2)cc1	10µM*	?	-1%	?	?	2%
CCNC(=S)N/N=C(\C)c1ccc(N2CCOCC2)cc1	2.5µM*	-5%	-24%	-9	3.5µM*	?
CC(=O)N1CCC2(CC1)CCN(C(=O)Nc1cccc(C#N)c1)CC2	10%	nt	1%	nt	-1%	0%
Cn1c(C2CCC2)nc2cc(C(=O)N3CCOc4ccccc4C3)cc(NC(=O)C3CCCO3)c21 (stereo unspecified)	nt	nt	24%[9.04 µM]	nt	nt	-7%
Oc1ccc(Br)cc1-c1n[nH]c(=S)n1Cc1ccccc1	10µM*	-3%	-11%	-6	-8%	-29%
C=CCN(c1ccccc1)S(=O)(=O)c1cccc(C(=O)Nc2cccc(C)n2)c1	nt	-25%	18µM*	-15	nt	23µM*
